Results as given in the supplement of paper PMC11732987, “Enantioselective OTUD7B fragment discovery through chemoproteomics screening and high-throughput optimisation” (Communications Chemistry, 2025).

Columns and labels:
Test in all cases: log2 ratio of Biotin-Ahx-Ub-VS probe labelling (fragment/DMSO); higher = less target engagement (more negative = stronger competition), active = hit call of the paper (q ≤ 0.05, log2 ratio ≤ -1)
Details in all cases: compound concentration: 200 uM; treatment time: 3 h
[1] = target: T1, OTUD6B (UniProt Q8N6M0)
T1 sequence (whole entry): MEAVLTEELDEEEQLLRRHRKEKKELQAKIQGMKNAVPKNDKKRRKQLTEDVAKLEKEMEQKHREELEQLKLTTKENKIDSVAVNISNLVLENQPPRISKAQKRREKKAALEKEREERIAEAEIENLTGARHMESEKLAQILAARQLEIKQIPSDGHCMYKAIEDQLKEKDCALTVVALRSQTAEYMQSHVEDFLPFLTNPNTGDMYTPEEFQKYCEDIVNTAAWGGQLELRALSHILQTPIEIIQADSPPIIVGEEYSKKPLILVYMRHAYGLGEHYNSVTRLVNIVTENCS
How it was run: (§1)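 HEK293T lysate (495 µg per sample, in Tris/CHAPS/IGEPAL buffer with protease inhibitors) was treated in triplicate with fragment at 200 µM or with DMSO for 3 h. It was then treated with Biotin-Ahx-Ub-VS (0.5 µM final) for 1 h. Labelled DUBs were NeutrAvidin-enriched, digested with LysC and trypsin, and run by diaPASEF LC-MS/MS. Spectronaut label-free quantities were global-median-normalised. Values are average log2 ratios fragment/DMSO by unpaired t-test, using proteins with ≥2 unique peptides.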

[2] = target: T2, OTUD7B (UniProt Q6GQQ9)
T2 sequence (whole entry): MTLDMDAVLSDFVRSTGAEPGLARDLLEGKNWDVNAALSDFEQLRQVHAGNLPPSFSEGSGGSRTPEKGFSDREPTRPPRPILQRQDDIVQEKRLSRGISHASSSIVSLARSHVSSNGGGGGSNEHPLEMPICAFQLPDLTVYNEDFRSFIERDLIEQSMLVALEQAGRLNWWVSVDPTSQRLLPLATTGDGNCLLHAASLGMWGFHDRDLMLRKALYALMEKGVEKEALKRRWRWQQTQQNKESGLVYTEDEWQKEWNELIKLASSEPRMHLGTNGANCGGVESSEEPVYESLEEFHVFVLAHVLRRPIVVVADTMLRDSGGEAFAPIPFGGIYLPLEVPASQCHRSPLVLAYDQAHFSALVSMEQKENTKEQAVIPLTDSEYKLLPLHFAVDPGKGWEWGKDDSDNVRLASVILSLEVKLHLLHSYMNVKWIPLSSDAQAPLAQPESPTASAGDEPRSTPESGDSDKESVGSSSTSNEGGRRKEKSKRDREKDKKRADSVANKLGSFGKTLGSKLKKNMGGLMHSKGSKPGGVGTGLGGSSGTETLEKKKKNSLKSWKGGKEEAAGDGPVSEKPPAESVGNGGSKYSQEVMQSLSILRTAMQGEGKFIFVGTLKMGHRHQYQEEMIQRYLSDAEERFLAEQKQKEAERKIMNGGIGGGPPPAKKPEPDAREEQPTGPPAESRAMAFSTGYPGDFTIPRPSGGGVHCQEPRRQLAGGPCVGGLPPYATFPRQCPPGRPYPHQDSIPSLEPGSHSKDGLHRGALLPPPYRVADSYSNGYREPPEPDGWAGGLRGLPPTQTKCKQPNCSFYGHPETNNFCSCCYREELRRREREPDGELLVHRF
How it was run: as §1

[3] = target: PRPF8 (UniProt Q6P2Q9)
How it was run: as §1

[4] = target: T3, PSMD7 (UniProt P51665)
T3 sequence (whole entry): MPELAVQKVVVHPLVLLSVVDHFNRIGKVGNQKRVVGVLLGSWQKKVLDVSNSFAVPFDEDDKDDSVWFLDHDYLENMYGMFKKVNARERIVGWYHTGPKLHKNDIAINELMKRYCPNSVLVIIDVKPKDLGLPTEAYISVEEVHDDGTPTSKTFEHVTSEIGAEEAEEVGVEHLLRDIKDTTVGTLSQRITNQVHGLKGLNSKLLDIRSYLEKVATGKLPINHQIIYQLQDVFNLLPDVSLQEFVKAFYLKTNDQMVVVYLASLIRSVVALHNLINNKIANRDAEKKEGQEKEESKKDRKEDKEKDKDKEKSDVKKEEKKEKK
How it was run: as §1

[5] = target: UCHL1 (UniProt P09936)
UCHL1, sequence (P09936 whole entry, looked up): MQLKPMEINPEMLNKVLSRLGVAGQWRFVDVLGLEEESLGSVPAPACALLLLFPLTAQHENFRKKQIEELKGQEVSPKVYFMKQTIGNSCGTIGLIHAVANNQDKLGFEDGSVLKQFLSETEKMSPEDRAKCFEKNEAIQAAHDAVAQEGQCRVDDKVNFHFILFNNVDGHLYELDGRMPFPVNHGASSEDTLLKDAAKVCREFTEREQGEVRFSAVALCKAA
How it was run: as §1

[6] = target: T4, UCHL3 (UniProt P15374)
T4 sequence (whole entry): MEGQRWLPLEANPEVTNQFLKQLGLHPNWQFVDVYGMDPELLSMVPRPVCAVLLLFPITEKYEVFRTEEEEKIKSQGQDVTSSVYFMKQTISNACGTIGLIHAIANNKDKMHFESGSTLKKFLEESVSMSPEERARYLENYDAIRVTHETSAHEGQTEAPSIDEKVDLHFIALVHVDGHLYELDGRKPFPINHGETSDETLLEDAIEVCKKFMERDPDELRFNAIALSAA
How it was run: as §1

[7] = target: T5, UCHL5 (UniProt Q9Y5K5)
T5 sequence (whole entry): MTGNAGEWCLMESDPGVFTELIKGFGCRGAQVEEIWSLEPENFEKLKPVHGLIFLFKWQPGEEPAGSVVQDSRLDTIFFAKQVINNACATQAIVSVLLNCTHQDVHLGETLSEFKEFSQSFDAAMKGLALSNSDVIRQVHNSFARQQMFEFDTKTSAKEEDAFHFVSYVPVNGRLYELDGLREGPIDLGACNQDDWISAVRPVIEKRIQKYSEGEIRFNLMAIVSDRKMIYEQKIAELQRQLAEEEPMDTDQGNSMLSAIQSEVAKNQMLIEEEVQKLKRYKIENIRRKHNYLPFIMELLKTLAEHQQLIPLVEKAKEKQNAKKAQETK
How it was run: as §1

[8] = target: USP10 (UniProt Q14694)
USP10, sequence (Q14694 whole entry): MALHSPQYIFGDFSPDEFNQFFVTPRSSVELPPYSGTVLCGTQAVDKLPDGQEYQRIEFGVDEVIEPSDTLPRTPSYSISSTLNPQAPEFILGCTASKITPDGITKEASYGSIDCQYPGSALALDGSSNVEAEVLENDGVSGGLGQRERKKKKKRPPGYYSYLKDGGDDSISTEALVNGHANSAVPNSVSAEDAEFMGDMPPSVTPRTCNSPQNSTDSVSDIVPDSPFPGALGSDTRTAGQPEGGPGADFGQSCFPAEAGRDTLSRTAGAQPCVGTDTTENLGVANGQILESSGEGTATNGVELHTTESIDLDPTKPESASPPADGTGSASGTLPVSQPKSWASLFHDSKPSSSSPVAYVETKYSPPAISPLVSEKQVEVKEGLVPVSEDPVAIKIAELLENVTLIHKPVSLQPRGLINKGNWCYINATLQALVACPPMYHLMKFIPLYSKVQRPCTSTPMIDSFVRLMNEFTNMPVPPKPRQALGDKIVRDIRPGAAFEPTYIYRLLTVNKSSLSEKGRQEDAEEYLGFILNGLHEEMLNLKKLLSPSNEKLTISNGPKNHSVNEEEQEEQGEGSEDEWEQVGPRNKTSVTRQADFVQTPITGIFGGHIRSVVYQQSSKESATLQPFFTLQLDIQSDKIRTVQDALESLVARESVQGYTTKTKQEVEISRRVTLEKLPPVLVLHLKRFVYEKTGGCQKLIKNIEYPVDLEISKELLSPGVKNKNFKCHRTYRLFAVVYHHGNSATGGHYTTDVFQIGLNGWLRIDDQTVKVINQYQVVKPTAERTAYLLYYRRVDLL
How it was run: as §1

[9] = target: T6, USP15 (UniProt Q9Y4E8)
T6 sequence (whole entry): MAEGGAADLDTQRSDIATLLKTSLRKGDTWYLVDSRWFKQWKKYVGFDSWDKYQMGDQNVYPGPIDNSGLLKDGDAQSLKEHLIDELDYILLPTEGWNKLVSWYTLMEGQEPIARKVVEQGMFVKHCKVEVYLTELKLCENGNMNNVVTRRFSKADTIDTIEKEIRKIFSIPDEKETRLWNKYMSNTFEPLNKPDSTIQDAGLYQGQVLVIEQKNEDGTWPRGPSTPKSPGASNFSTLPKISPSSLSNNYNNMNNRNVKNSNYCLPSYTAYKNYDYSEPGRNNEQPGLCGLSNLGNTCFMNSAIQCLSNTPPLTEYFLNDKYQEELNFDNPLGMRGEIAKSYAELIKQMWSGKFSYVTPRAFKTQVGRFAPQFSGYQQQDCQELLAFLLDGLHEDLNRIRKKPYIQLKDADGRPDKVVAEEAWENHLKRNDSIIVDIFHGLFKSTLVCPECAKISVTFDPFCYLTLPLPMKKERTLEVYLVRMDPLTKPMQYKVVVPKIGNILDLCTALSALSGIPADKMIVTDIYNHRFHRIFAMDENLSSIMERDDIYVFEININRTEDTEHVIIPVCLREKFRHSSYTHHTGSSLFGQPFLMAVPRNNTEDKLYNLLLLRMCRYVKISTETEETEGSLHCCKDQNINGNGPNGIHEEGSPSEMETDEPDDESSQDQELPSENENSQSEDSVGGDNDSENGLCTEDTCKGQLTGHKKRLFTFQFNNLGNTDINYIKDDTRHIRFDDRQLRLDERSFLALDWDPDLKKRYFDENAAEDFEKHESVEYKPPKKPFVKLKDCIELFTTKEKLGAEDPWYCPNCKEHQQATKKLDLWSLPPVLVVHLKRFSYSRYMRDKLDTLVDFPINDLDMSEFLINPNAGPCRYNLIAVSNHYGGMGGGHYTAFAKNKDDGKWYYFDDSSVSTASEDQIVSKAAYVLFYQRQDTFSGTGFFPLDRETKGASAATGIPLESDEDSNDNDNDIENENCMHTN
How it was run: as §1

[10] = target: USP16 (UniProt Q9Y5T5)
USP16, sequence (Q9Y5T5 whole entry, looked up): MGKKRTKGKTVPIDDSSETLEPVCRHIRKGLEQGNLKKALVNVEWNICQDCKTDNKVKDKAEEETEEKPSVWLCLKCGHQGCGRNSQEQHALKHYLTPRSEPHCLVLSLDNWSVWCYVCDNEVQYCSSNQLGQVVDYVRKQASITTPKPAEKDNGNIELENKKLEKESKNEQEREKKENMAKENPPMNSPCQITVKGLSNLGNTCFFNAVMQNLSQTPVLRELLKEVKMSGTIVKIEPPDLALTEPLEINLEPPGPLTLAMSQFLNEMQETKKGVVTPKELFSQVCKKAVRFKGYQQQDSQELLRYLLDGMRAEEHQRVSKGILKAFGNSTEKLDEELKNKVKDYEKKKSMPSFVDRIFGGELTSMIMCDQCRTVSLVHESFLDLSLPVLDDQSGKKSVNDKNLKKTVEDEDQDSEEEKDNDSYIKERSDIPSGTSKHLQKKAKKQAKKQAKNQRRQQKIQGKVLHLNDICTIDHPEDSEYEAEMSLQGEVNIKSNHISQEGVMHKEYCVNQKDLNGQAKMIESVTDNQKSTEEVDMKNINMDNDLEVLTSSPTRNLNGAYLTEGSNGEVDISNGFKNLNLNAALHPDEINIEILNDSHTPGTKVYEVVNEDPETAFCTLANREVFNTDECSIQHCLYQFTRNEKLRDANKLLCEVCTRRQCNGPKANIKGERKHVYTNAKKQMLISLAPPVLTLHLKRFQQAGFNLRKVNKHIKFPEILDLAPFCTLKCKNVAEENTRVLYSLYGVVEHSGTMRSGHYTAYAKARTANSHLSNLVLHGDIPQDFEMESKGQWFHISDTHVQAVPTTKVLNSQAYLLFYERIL
How it was run: as §1

Measured: log2 ratio of Biotin-Ahx-Ub-VS probe labelling

Cc1cccc(N(CCC#N)C(=O)CCl)c1C
active: [2] -1.2 | [5] -1.09
inactive: [1] 0.027 | [3] 0.241 | [4] 0.0381 | [6] 0.389 | [7] -0.0436 | [8] -0.0111 | [9] -0.0542 | [10] -0.0303
